Assay [1] is described as follows: inhibitors of TNFa-induced NFkB p65 translocation, primary screen, imaging, HUVEC, MLSMR starter and 10KST1 sets (AID 438;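 active means inhibition above 20% together with a positive visual image hit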;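 further: compound added about 3h40 before a 20 min TNFalpha stimulation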;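 on inhibition: signal is the nuclear over cytoplasmic p65 intensity ratio per well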). Conditions: HUVEC TNFa-induced p65 nuclear translocation; cell count: measured here: nuclei count (cytotoxicity indicator), at 2.08 µM; inhibition: at 2 µM, stronger effect = higher value, 0% TNFa-plus-vehicle, 100% no-TNFa wells.
Assay [2] can be described thus: endothelial E-selectin expression blockers – imaging, HUVEC, immunofluorescence, MLSMR starter and 10KST1 sets, primary screen (AID 487;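 active means visually confirmed hit in the image check and inhibition above 20%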;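 on inhibition: signal is fraction of cell area covered by stained E-selectin grains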;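 on nuclei count: 100% = median nuclei count of all wells on the same plate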). Conditions: HUVEC TNFalpha-induced E-selectin immunofluorescence imaging, at 2 µM; inhibition: stronger effect = higher value; nuclei count: measured here: cell number, toxicity.
A short description of assay [3]: Primary imaging screen for DUSP6 inhibitors that restore phospho-Erk in transfected HeLa cells, chemical complementation (AID 609;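 active means compounds giving at least 50% inhibition in the cell-based MKP-3 phosphatase rescue imaging test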;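 on inhibition: phospho-Erk level distribution per well compared with pooled transfected vehicle control wells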). Conditions: HeLa MKP-3 transfected, phospho-Erk imaging KS statistic, at 10 µM, cells stimulated with TPA for 15 min.
Assay [4] deals with Dual specificity protein phosphatase 6 (Homo sapiens) (UniProt Q16828). Described as above. Conditions: HeLa MKP-3 transfected, phospho-Erk imaging KS statistic; at 10 µM; stronger effect = higher value; cells stimulated with TPA for 15 min.
Chain of Dual specificity protein phosphatase 6 (Homo sapiens) (Q16828 whole entry, looked up): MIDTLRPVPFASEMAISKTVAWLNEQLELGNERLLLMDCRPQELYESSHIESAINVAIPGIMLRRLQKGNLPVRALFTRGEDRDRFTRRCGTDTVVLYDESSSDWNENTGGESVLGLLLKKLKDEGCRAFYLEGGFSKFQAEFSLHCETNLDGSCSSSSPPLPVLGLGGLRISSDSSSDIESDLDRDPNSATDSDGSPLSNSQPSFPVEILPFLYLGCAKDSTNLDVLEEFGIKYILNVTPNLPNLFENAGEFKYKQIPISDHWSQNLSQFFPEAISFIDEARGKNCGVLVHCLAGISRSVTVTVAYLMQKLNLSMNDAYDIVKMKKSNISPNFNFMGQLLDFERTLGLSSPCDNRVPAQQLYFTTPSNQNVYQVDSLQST
In assay [5] the target is Voltage-gated potassium channel subunit beta-2 (Rattus norvegicus) (UniProt P62483). As to the kind of experiment: inhibitors of rat Kvbeta2 reductase activity – biochemical, NADPH fluorescence, primary screen (AID 622;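 active means fluorescence slope higher than the sample average by over 3 SD, cut at about -0.22 in these data, passing the limit was not always enough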;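 further: slope of raw intensity against log time taken from 70 to 1610 s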). Conditions: recombinant KvBeta, 4-cyanobenzaldehyde reduction, at 10 µM, stronger effect = higher value.
Chain of Voltage-gated potassium channel subunit beta-2 (Rattus norvegicus) (P62483 whole entry, looked up): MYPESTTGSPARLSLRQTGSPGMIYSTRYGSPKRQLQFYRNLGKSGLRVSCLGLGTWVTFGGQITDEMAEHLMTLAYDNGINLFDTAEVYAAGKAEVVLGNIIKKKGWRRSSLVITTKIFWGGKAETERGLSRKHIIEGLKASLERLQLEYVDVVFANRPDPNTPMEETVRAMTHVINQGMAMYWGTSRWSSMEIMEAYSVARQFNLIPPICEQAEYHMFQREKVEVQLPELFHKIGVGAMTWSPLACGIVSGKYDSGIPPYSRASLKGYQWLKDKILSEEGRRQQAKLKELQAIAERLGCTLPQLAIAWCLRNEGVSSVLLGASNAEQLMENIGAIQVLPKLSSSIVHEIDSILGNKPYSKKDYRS
Assay [6] shares this target. As to the kind of experiment: enhancers of rat Kvbeta2 NADPH turnover – biochemical, NADPH fluorescence, primary screen (AID 623).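 Further: fluorescence intensity change per second fitted from 20 to 320 s.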 Conditions: Recombinant KvBeta, NADPH fluorescence decrease slope, 10 min; at 10 µM; stronger effect = lower value.
Assay [7] concerns the target Alpha-2C adrenergic receptor (Homo sapiens) (UniProt P18825). As to the kind of experiment: compounds altering alpha2C-coupled GIRK flux – cell-based, HEK293 alpha2C/GIRK1/2, thallium flux, primary screen (AID 624;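 active means fluorescence slope after compound addition differing from the mean of all screened samples at 99.7% confidence, in either direction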;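 further: slope of fluorescence ratio to pre-addition baseline per second over 15 to 24 s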). Conditions: thallium flux BTC fluorescence, at 10 µM, actives lie on both sides.
A short description of assay [8]: loss of swimming-algae plug formation – whole organism, Chlamydomonas reinhardtii, WT vs cilia-less mutant, absorbance, 96-well, primary screen (AID 463189;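 active means inhibition at or above 50% relative to wild type and mutant plate controls; inactive means inhibition below 50%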;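 further: 0% = wild type cc124 cells in DMSO and 100% = ciliumless bld1 mutant cells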). Conditions: Chlamydomonas reinhardtii gravitaxis, OD600 absorbance, 2 days; at 10 µM; stronger effect = higher value.
Where [9] appears, read: measured here: cell density z-score.
Setting [10] is: measured here: nuclear c-Myc green intensity z-score.
[11] abbreviates: measured here: nuclear pErk red intensity z-score, stronger effect = higher value.

Active and inactive are the calls of the source.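 How the source made its calls, unless noted: active means NADPH fluorescence slope more negative than the mean of all samples by about 3 SD, 99.7% confidence; inactive means the rest.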

Chain of Alpha-2C adrenergic receptor (Homo sapiens) (P18825 whole entry, looked up): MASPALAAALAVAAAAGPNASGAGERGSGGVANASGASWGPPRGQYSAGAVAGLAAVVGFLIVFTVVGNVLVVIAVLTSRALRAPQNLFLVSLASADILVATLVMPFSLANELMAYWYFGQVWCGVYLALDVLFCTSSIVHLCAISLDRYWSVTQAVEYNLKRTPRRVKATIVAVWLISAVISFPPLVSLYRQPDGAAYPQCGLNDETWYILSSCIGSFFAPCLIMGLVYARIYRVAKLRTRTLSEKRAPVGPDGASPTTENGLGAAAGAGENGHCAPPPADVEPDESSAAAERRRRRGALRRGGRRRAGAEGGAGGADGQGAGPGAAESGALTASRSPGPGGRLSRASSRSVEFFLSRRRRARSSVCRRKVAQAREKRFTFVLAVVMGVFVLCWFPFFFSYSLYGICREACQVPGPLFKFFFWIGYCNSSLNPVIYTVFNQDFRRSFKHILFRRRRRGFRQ

`Oc1ccccc1-c1nc(NCc2ccco2)c2ccccc2n1`: the cell count in assay [1] was found to be 332. The inhibition (as a rule, the drop in the measured response relative to a control, in per cent) in assay [1] was 1.4% (inactive); in assay [2], -50.6% (inactive); in assay [4], -7.01% (inactive); in assay [8], -8.43% (inactive). The molecule further came in with a nuclei count in assay [2] of 151%. For the same molecule, the results for the z-score in assay [3] (setting [9]), in assay [3] (setting [10]) and in assay [3] (setting [11]) were -1.1, 2.11 and -0.675, respectively. Further, in assay [5], the fluorescence slope is -0.396 (inactive). Besides, the NADPH fluorescence slope in assay [6] was -0.000126 (inactive). Also, the slope in assay [7] was 0.00698 (inactive).

For `CCCc1cc(=O)oc2c(CN3CCCC3)c(O)c(Cl)cc12`, the cell count in assay [1] is 371. For the same molecule, the inhibition in assay [1] is -2.3% (inactive); in assay [2], -95.9% (inactive); in assay [4] it was 22.8% (inactive); in assay [8], -0.278% (inactive). In assay [2], this molecule had a nuclei count of 144%. Further, the z-score in assay [3] (setting [9]) is 0.942; in assay [3] (setting [10]) it was -0.732; in assay [3] (setting [11]), 0.231. The fluorescence slope in assay [5] is -0.172 (inactive). In assay [6], the NADPH fluorescence slope is -2.5e-06 (inactive). For the same molecule, in assay [7], the slope is 0.00449 (inactive).

Consider `O=C(NCCCn1ccnc1)C(Cc1ccccc1)N1C(=O)c2ccccc2C1=O` (stereo not drawn), for which, in assay [1], the cell count was determined as 340. The inhibition was -6.9% (inactive) in assay [1], -73.9% (inactive) in assay [2], 1.6e-07% (inactive) in assay [4] and 3.02% (inactive) in assay [8]. For the same molecule, the nuclei count in assay [2] was found to be 125%. Further, the z-score in assay [3] (setting [9]) was 0.63; in assay [3] (setting [10]) it was -0.478; in assay [3] (setting [11]), -0.334. For the same molecule, the fluorescence slope in assay [5] is -0.46 (inactive). In addition, in assay [6], the NADPH fluorescence slope was -0.000126 (inactive). In addition, the slope in assay [7] is 0.00809 (inactive).

As to `Cc1cccc(N(Cc2cc3ccccc3[nH]c2=O)C(=O)c2ccco2)c1C`, the cell count in assay [1] came out at 391. Besides, the inhibition in assay [1] is -8.8% (inactive); in assay [2], -117% (inactive); in assay [4] it was 12.3% (inactive); in assay [8] it was 22.4% (inactive). The nuclei count in assay [2] stood at 150%. For the same molecule, the z-score was 0.27 in assay [3] (setting [9]), -0.684 in assay [3] (setting [10]) and -0.0595 in assay [3] (setting [11]). Also, the fluorescence slope in assay [5] is -0.439 (inactive). The NADPH fluorescence slope in assay [6] is -0.000168 (inactive). Besides, in assay [7], the slope is 0.00782 (inactive).

In the case of `Cc1ccc(N(Cc2cc3ccccc3[nH]c2=O)C(=O)c2ccco2)c(C)c1`, the cell count in assay [1] amounted to 332. The inhibition in assay [1] is -14.8% (inactive); in assay [2] it was -162% (inactive); in assay [4] it was -14% (inactive); in assay [8], 12% (inactive). In assay [2], this molecule had a nuclei count of 173%. The z-score in assay [3] (setting [9]) is 0.558; in assay [3] (setting [10]), -1.26; in assay [3] (setting [11]), 0.6. In assay [5], the fluorescence slope is -0.459 (inactive). Also, in assay [6], the NADPH fluorescence slope was -0.000111 (inactive). For the same molecule, the slope in assay [7] is 0.00671 (inactive).

For `N#C/C(=C\N1CCN(Cc2ccc3c(c2)OCO3)CC1)c1nc2ccccc2s1`, the cell count in assay [1] was 359. Further, the inhibition in assay [1] was -3.7% (inactive); in assay [2] it was -122% (inactive); in assay [4], -14% (inactive); in assay [8], 100% (active). The same molecule showed a nuclei count in assay [2] of 170%. Also, the figures for the z-score in assay [3] (setting [9]), in assay [3] (setting [10]) and in assay [3] (setting [11]) were -0.883, 0.284 and 0.578, respectively. Moreover, the fluorescence slope in assay [5] was -0.428 (inactive). Further, the NADPH fluorescence slope in assay [6] is -0.000152 (inactive). Further, in assay [7], the slope was 0.00144 (inactive).

Consider `CCO/C(C)=N/n1c2nc3ccccc3nc2c2c(=O)n(CC(C)C)c(C)nc21`, for which, in assay [1], the cell count stood at 369. In addition, the inhibition in assay [1] is 1.4% (inactive); in assay [2], -12.8% (inactive); in assay [4], 14% (inactive); in assay [8], 9.95% (inactive). This molecule also gave a nuclei count in assay [2] of 145%. Moreover, the z-score was -0.809 in assay [3] (setting [9]), 0.23 in assay [3] (setting [10]) and 0.00332 in assay [3] (setting [11]). The fluorescence slope in assay [5] was -0.438 (inactive). Besides, the NADPH fluorescence slope in assay [6] is -6e-05 (inactive). The slope in assay [7] was 0.00351 (inactive).

Turning to `Oc1ccccc1-c1nc(NCCN2CCOCC2)c2ccccc2n1`, the cell count in assay [1] amounted to 268. Moreover, the inhibition in assay [1] is -6.5% (inactive); in assay [2], 14.7% (inactive); in assay [4] it was 1.6e-07% (inactive); in assay [8], 62.5% (active). This molecule also registered a nuclei count in assay [2] of 96.7%. Besides, the figures for the z-score in assay [3] (setting [9]), in assay [3] (setting [10]) and in assay [3] (setting [11]) were 0.138, 3.56 and -0.549, respectively. The fluorescence slope in assay [5] was -0.423 (inactive). Further, the NADPH fluorescence slope in assay [6] is -3.4e-05 (inactive). The slope in assay [7] is 0.00504 (inactive).

As to `CC12CCC(C(=O)N(CCC#N)CCC#N)(CC1=O)C2(C)C` (stereo not drawn), the cell count in assay [1] was 311. Moreover, the inhibition is 21.3% (inactive) in assay [1], -9% (inactive) in assay [2], -12.3% (inactive) in assay [4] and 20.6% (inactive) in assay [8]. Besides, in assay [2], the nuclei count was 92.1%. The z-score in assay [3] (setting [9]) is -0.914; in assay [3] (setting [10]), 1.07; in assay [3] (setting [11]), 1.43. Besides, the fluorescence slope in assay [5] was -0.505 (inactive). Besides, the NADPH fluorescence slope in assay [6] was -9.3e-05 (inactive). The slope in assay [7] was 0.00706 (inactive).

As to `COC(=O)C1=C(C)N=C2SC(C)C(=O)N2C1c1cccs1` (stereo not drawn), the cell count in assay [1] turned out to be 366. In addition, the inhibition in assay [1] was 3.7% (inactive); in assay [2], -39.6% (inactive); in assay [4], 22.8% (inactive); in assay [8], 14.7% (inactive). This molecule came in with a nuclei count in assay [2] of 142%. Moreover, the results for the z-score in assay [3] (setting [9]), in assay [3] (setting [10]) and in assay [3] (setting [11]) were 1.89, -0.39 and -0.931, respectively. For the same molecule, the fluorescence slope in assay [5] was -0.426 (inactive). Also, the NADPH fluorescence slope in assay [6] is -0.000101 (inactive). Further, the slope in assay [7] was 0.00597 (inactive).

Regarding `CCOC(=O)c1cc2c(=O)n3ccccc3nc2n(Cc2ccccc2Cl)c1=N`, in assay [1], the cell count worked out at 339. Besides, the inhibition is 0.5% (inactive) in assay [1], -3.3% (inactive) in assay [2], -1.75% (inactive) in assay [4] and 12.4% (inactive) in assay [8]. For the same molecule, the nuclei count in assay [2] is 161%. For the same molecule, the z-score in assay [3] (setting [9]) was -0.704; in assay [3] (setting [10]), 0.973; in assay [3] (setting [11]) it was 1.09. For the same molecule, the fluorescence slope in assay [5] is -0.39 (inactive). Moreover, the NADPH fluorescence slope in assay [6] was -0.000121 (inactive). For the same molecule, the slope in assay [7] was 0.00529 (inactive).

`Cc1ccccc1N1C(=O)C2ON(c3ccccc3)C(c3ccncc3)C2C1=O` (stereo not drawn): the cell count in assay [1] worked out at 337. Besides, the inhibition is -2.8% (inactive) in assay [1], -88.7% (inactive) in assay [2], -12.3% (inactive) in assay [4] and -10.6% (inactive) in assay [8]. In assay [2], this molecule had a nuclei count of 156%. The z-score was -1.56 in assay [3] (setting [9]), -0.511 in assay [3] (setting [10]) and 0.414 in assay [3] (setting [11]). The fluorescence slope in assay [5] is -0.445 (inactive). The NADPH fluorescence slope in assay [6] is -0.000127 (inactive). For the same molecule, the slope in assay [7] is 0.00538 (inactive).

As to `CC12CCC(C(=O)NCCCN3CCOCC3)(OC1=O)C2(C)C` (stereo not drawn), in assay [1], the cell count worked out at 297. Besides, the inhibition is 5.1% (inactive) in assay [1], 12.1% (inactive) in assay [2], 8.76% (inactive) in assay [4] and -10.2% (inactive) in assay [8]. The molecule also registered a nuclei count in assay [2] of 126%. Moreover, the results for the z-score in assay [3] (setting [9]), in assay [3] (setting [10]) and in assay [3] (setting [11]) were 0.486, 0.456 and 1.46, respectively. The fluorescence slope in assay [5] is -0.425 (inactive). In addition, the NADPH fluorescence slope in assay [6] was -0.000122 (inactive). Moreover, the slope in assay [7] was 0.0052 (inactive).

Regarding `Cc1c(C)c2cc(Cl)c(O)c(CN3CCN(C)CC3)c2oc1=O`, the cell count in assay [1] came to 394. Besides, the inhibition in assay [1] is -6.5% (inactive); in assay [2], -104% (inactive); in assay [4], -10.5% (inactive); in assay [8] it was 14% (inactive). The same molecule yielded a nuclei count in assay [2] of 179%. For the same molecule, the results for the z-score in assay [3] (setting [9]), in assay [3] (setting [10]) and in assay [3] (setting [11]) were -0.305, -0.256 and 0.789, respectively. In addition, the fluorescence slope in assay [5] is -0.121 (inactive). For the same molecule, in assay [6], the NADPH fluorescence slope was 3.5e-05 (inactive). Also, the slope in assay [7] is 0.00398 (inactive).

Source of the values: PubChem BioAssay.
